Results reported in the supplement of paper PMC13380429.

Tests used:
[1] = test system: Vero E6 infected with SARS-CoV-2; test: morphology score (similarity to uninfected cells); higher = more like uninfected cells; settings: 24 h
[2] = test system: Vero E6 infected with SARS-CoV-2; test: SARS-CoV-2 infection rate relative to infected DMSO; higher = more infection, active = 60 or less; settings: 24 h

## O=C(COc1ccc(Cl)cc1)N[C@H]1CC[C@H](NC(=O)COc2ccc(Cl)cc2)CC1 (10 µM)
[1]
  morphology score: -0.175
[2]
  SARS-CoV-2 infection rate: 106% (inactive)

## O=C1c2c(O)cc(O)cc2O[C@H](c2ccc(O)c(O)c2)[C@H]1O [taxifolin] (10 µM)
[1]
  morphology score: 0.187
[2]
  SARS-CoV-2 infection rate: 99.5% (inactive)

## CN1C(=O)C(F)=C[C@]2(C)[C@H]3CC[C@]4(C)[C@@H](C(=O)NCc5nc6cccnc6[nH]5)CC[C@H]4[C@@H]3CC[C@@H]12 (10 µM)
[1]
  morphology score: 0.0239
[2]
  SARS-CoV-2 infection rate: 100% (inactive)

## FC(F)(F)c1ccc(CNc2ccc(Cc3c[nH]c4ncccc34)cn2)cc1 (10 µM)
[1]
  morphology score: 0.0358
[2]
  SARS-CoV-2 infection rate: 110% (inactive)

## C[C@@H](Oc1ccc(Cl)cc1)c1ccnc2ncnn12 (10 µM)
[1]
  morphology score: -0.0401
[2]
  SARS-CoV-2 infection rate: 112% (inactive)

## COc1ccc(CCN2CCN(CCCc3ccccc3)CC2)cc1OC [cutamesine] (10 µM)
[1]
  morphology score: -0.0482
[2]
  SARS-CoV-2 infection rate: 106% (inactive)

## CCC(=O)c1cc(-c2ccc(Cl)cc2)n(-c2ccc(S(N)(=O)=O)cc2)c1C (10 µM)
[1]
  morphology score: 0.104
[2]
  SARS-CoV-2 infection rate: 102% (inactive)

## COc1cc(N)c(Cl)cc1C(=O)NC1CN2CCC1CC2 (configuration not stated) [zacopride] (10 µM)
[1]
  morphology score: 0.169
[2]
  SARS-CoV-2 infection rate: 89% (inactive)

## COc1ccccc1NC(=O)OCC1CCN(C(=O)OC(C)(C)C)CC1 (10 µM)
[1]
  morphology score: 0.0728
[2]
  SARS-CoV-2 infection rate: 97% (inactive)

## CCCCCCCCCCCCCCCCCCCCCCCCC(=O)O [pentacosanoic-acid] (10 µM)
[1]
  morphology score: 0.211
[2]
  SARS-CoV-2 infection rate: 96% (inactive)

## NCCC[C@H](N)C(=O)O [ornithine] (10 µM)
[1]
  morphology score: 0.101
[2]
  SARS-CoV-2 infection rate: 96.5% (inactive)

## Nc1nc2[nH]cc(CCc3ccc(C(=O)N[C@@H](CCC(=O)O)C(=O)O)cc3)c2c(=O)[nH]1 [pemetrexed] (10 µM)
[1]
  morphology score: -0.15
[2]
  SARS-CoV-2 infection rate: 121% (inactive)

## Nc1nc(F)nc2c1ncn2[C@@H]1O[C@H](COP(=O)(O)O)[C@@H](O)[C@@H]1O [fludarabine-phosphate] (10 µM)
[1]
  morphology score: 0.103
[2]
  SARS-CoV-2 infection rate: 82.5% (inactive)

## NCCCCCc1c[nH]cn1 [impentamine] (10 µM)
[1]
  morphology score: 0.128
[2]
  SARS-CoV-2 infection rate: 92.5% (inactive)

## Cc1nccc2[nH]c(=O)ccc12 [medorinone] (10 µM)
[1]
  morphology score: 0.145
[2]
  SARS-CoV-2 infection rate: 96.5% (inactive)

## O=C(O)C[C@H]1CC[C@H](c2ccc(NC(=O)c3nnc(Nc4ccc(F)c(F)c4)o3)cc2)CC1 (10 µM)
[1]
  morphology score: 0.115
[2]
  SARS-CoV-2 infection rate: 91% (inactive)

## CC(C)CCC[C@@H](C)[C@H]1CC[C@H]2[C@@H]3CCC4=CC(=NO)CC[C@]4(C)[C@H]3CC[C@]12C [olesoxime] (10 µM)
[1]
  morphology score: -0.0917
[2]
  SARS-CoV-2 infection rate: 106% (inactive)

## CC(=O)O[C@H]1C[C@H](O[C@H]2[C@@H](O)C[C@H](O[C@H]3[C@@H](O)C[C@H](O[C@H]4CC[C@@]5(C)[C@H](CC[C@@H]6[C@@H]5C[C@@H](O)[C@]5(C)[C@@H](C7=CC(=O)OC7)CC[C@]65O)C4)O[C@@H]3C)O[C@@H]2C)O[C@H](C)[C@H]1O[C@@H]1O[C@H](CO)[C@@H](O)[C@H](O)[C@H]1O [lanatoside-C] (0.833333 µM)
[1]
  morphology score: -0.0895
[2]
  SARS-CoV-2 infection rate: 102% (inactive)

## Cc1ccc(NC(=O)Nc2cc(C(F)(F)F)ccc2F)cc1Nc1ccc2c(c1)NC(=O)/C2=C\c1ccc[nH]1 (10 µM)
[1]
  morphology score: 0.567
[2]
  SARS-CoV-2 infection rate: 51.5% (active)

## O=C(O)c1cc(=O)c2ccccc2o1 [chromocarb] (10 µM)
[1]
  morphology score: -0.133
[2]
  SARS-CoV-2 infection rate: 106% (inactive)

## O=C(Nc1ccccc1)[C@]12C[C@H]1/C(=N\O)c1ccccc1O2 (10 µM)
[1]
  morphology score: 0.246
[2]
  SARS-CoV-2 infection rate: 79% (inactive)

## C[C@H]1C[C@H]2[C@@H]3CCC4=CC(=O)C=C[C@]4(C)[C@H]3C(=O)C[C@]2(C)[C@@]1(O)C(=O)CO [Betapar (Meprednisone)] (10 µM)
[1]
  morphology score: 0.0238
[2]
  SARS-CoV-2 infection rate: 108% (inactive)

## C#C[C@]1(O)CC[C@H]2[C@@H]3CCC4=CC(=O)CC[C@@H]4[C@H]3CC[C@@]21CC [norgestrel] (10 µM)
[1]
  morphology score: 0.191
[2]
  SARS-CoV-2 infection rate: 102% (inactive)

## COC(=O)[C@H](Cc1cccc(C(=N)N)c1)[C@@H](C)NC(=O)c1ccc(-c2cc[n+]([O-])cc2)cc1 [otamixaban] (10 µM)
[1]
  morphology score: -0.0764
[2]
  SARS-CoV-2 infection rate: 100% (inactive)

## C(=C\c1ccccc1)/CN1CCN(CCOC(c2ccccc2)c2ccccc2)CC1 (10 µM)
[1]
  morphology score: 0.33
[2]
  SARS-CoV-2 infection rate: 82.5% (inactive)

## O=C1C=Cc2cc(Br)ccc2C1=O [bonaphthone] (10 µM)
[1]
  morphology score: -0.0263
[2]
  SARS-CoV-2 infection rate: 103% (inactive)
